Assay outcomes as filed in PubChem BioAssay.
MEKK2 mut-MEK5: signal of MEK5 binding to mutant human MEKK2 PB1 domain. AID 1530. actives 0.35% (n = 290,000). percent response, % at 10 µM. bead flow cytometry, Alexa488-MEK5 binding to MEKK2 mutant; in the data active means percent response above about 24%, passing the limit was not always enough
Pf gametocyte: kills late stage P. falciparum gametocytes; P. falciparum stage V gametocytes, ATP luminescence, 24 h; inhibition, % at 10.9 µM; actives 0.065% (n = 150,000); AID 743093;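 active means inhibition above the mean plus 3 SD of compounds within the control limits, set per campaign, cut at about 38% in these data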;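 further: 0% = DMSO wells and 100% = medium only without gametocytes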
MEKK3 PB1 HTS: raises or lowers MEK5 binding to the human MEKK3 PB1 domain | AID 1529 | bead-based flow cytometry, Alexa488-MEK5 binding to MEKK3; actives lie on both sides; 0 = blocked by unlabeled MEK5, 100 = vehicle | actives 1.4% (n = 290,000) | binding response (% of control), % at 10 µM;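 active means binding response more than 3 SD above or below the average of its plate-row segment, actives on both sides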;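 further: Alexa488 bead fluorescence after subtracting the streptavidin-only scavenger bead signal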
Target sequence (Q99759 whole entry, looked up, the tested form may be a part): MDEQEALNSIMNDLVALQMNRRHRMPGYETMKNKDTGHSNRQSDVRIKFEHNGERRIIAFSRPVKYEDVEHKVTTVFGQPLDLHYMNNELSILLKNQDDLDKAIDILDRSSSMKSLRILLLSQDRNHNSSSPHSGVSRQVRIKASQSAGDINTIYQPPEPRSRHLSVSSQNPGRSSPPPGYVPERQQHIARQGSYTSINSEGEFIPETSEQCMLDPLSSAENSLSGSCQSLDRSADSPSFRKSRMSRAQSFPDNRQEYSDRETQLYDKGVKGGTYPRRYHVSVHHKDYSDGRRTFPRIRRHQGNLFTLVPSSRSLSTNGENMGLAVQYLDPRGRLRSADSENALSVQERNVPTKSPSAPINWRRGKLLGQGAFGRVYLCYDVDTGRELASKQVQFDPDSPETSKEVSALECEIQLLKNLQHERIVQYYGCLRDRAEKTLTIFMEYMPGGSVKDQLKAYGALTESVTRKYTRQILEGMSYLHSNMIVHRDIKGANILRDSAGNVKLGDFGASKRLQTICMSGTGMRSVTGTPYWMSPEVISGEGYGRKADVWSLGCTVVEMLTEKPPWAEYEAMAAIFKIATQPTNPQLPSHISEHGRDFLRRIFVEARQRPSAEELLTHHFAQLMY
Arbovirus inh: blocks arbovirus infection. actives 0.37% (n = 200,000). arbovirus infection cell-based antiviral screen. inhibition, % at 10 µM; in the data active means inhibition above about 30%
MEKK2 WT-MEK5: raises or lowers MEK5 binding to wildtype human MEKK2 PB1 domain; Q9Y2U5; bead flow cytometry, Alexa488-MEK5 binding to MEKK2 WT; actives lie on both sides; binding response (% of control), % at 10 µM; actives 1.1% (n = 290,000); AID 1531; in the data active means binding response below about 67% or above about 130%
MEKK2wt confirm: raises or lowers MEK5 binding to wildtype human MEKK2, retest. bead flow cytometry, Alexa488-MEK5 binding to MEKK2 WT; actives lie on both sides. actives 2.4% (n = 5,900). shares compounds with MEKK3 PB1 HTS. binding response (% of control), % at 10 µM; in the data active means binding response below about 16% or above about 210%; inactive means in between
MEKK2mut confirm: signal of MEK5 binding to mutant human MEKK2, retest | shares compounds with MEKK3 PB1 HTS | bead flow cytometry, Alexa488-MEK5 binding to MEKK2 mutant | percent response, % at 10 µM | actives 2% (n = 5,900) | AID 1893; in the data active means percent response mostly above about 71%, no sharp cut-off; inactive means mostly below about 38%;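 further: higher means compound restores mutant binding toward wildtype level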
MEKK3 confirm: confirmation of inhibitors of MEK5 binding to human MEKK3. shares compounds with MEKK3 PB1 HTS. bead flow cytometry, Alexa488-MEK5 binding to MEKK3; hits give low values. binding response (% of control), % at 10 µM. actives 1.8% (n = 5,900);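 active means binding response below 72% of control, or above a set upper limit, though filed actives all read lower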;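 further: 100% = DMSO only wells and 0% = binding blocked by excess unlabeled MEK5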
Numbers without * were called inactive; . = no result given; [ ] = remark or other dose. A selection: hits, their analogues and other compounds. The true share with any hit is near 2.4%.

SMILES	MEKK2 mut-MEK5	Pf gametocyte	MEKK3 PB1 HTS	Arbovirus inh	MEKK2 WT-MEK5	MEKK2wt confirm	MEKK2mut confirm	MEKK3 confirm
COc1cc(NC(=O)CN(C)Cc2cccc(F)c2)c(C)cc1[N+](=O)[O-]	0	-14	128*	-2	112	104	-2	104
O=C(CSc1nc2c(sc3ccccc32)c(=O)n1Cc1ccco1)NCC1CCCO1 (centres undefined)	-21	.	2.0*[inhibitor]	-10	3.0*[inhibitor]	107	8	110
COC(=O)c1ccc(C2c3c(oc4ccccc4c3=O)C(=O)N2CCCN2CCOCC2)cc1 (centres undefined)	.	.	.	-1	.	.	.	.
CCOc1ccc(C(CC(=O)O)NC(=O)C(CC)c2ccccc2)cc1 (centres undefined)	13	.	108	.	108	.	.	.
Cc1ccc(S(=O)(=O)Nc2ccc(-c3nc4ccc(C)cc4s3)cc2)cc1	0	19	151*	2	107	106	3	105
COc1ccccc1NC(=O)CC1SC(=N)N(c2ccccc2)C1=O (centres undefined)	3	16	103	-1	104	.	.	.
COCCNC(=O)C(OC(=O)c1ccco1)c1ccccc1OC (centres undefined)	6	.	123*	2	122	100	-4	98
CCc1ccc(NC(=S)NC2CC3CCCC(C2)N3Cc2ccccc2)cc1 (centres undefined)	22	-50	104	-32	132	.	.	.
Cn1nc(-c2ccc(Cl)cc2)c2cc(C(=O)NCCN3CCOCC3)sc21	9	.	113	0	136*	127	14	109
COc1ccc(NC(=O)c2cccc(N3C(=O)NC4CC3(C)Oc3ccccc34)c2)cc1 (centres undefined)	8	.	133*	1	122	99	1	99
COc1cc(O)c(C(CCN2CCOCC2)c2cc(OC)c(OC)c(OC)c2)c(OC)c1 (centres undefined)	3	-3	119	.	142*	98	-8	97
CCCc1cc(=O)[nH]c(SCC(=O)NN(c2ccccc2)c2ccccc2)n1	-5	-20	89	13	90	.	.	.
CCN(CC)CCCNC(=O)c1cc(-c2ccccc2)c(N2CCCCC2)s1	26*	.	105	.	161*	162	41	107
Cc1ccc2nc(-c3ccc(NC(=O)CN4CCN(c5ccccn5)CC4)cc3)sc2c1	27	-2	130*	.	121	96	-2	103
CCc1nc(SCC(=O)Nc2ccc(F)cc2)c2c(=O)n(C)c(=O)n(C)c2n1	0	.	103	.	102	.	.	.
CCCCCC(O)CCc1n[nH]c(=S)n1-c1ccccc1 (centres undefined)	5	.	102	4	107	.	.	.
Cn1ccnc1C1CCCCN1C(=O)c1cc(COc2ccc(F)cc2F)on1 (centres undefined)	0	-10	108	.	112	.	.	.
Cc1ccccc1N1CCN(C2CCCN(C(=O)CCc3c(C)noc3C)C2)CC1 (centres undefined)	-1	.	102	.	102	.	.	.
CCCC(C)NC(=O)Cn1c(=O)c2c(ncn2CCC(C)C)n(Cc2ccccc2)c1=O (centres undefined)	-1	.	98	.	94	.	.	.
COc1ccc2c(c1)CCc1cnc(N)nc1-2	2	-15	102	0	99	.	.	.
COc1ccc(NC(=O)CN(C)CC(=O)Nc2ccc3c(c2)CCC3)cc1	-6	-4	97	3	96	.	.	.
CN1CCN(c2nc(Nc3ccc(F)cc3)nc(Nc3ccc(F)cc3)n2)CC1	33*	.	113	.	145*	137	16	104
C/C(=C\C(=O)c1ccc(Cl)s1)N(C)C	1	8	106	-1	104	.	.	.
CCCCNCC(O)(c1ccc(Cl)cc1)c1ccc(Cl)cc1	21	-17	119	-16	146*	105	-6	84
Cc1nc(N2CCOCC2)nc(Oc2ccccc2)c1[N+](=O)[O-]	3	3	98	.	99	.	.	.
SMILES	MEKK2 mut-MEK5	Pf gametocyte	MEKK3 PB1 HTS	Arbovirus inh	MEKK2 WT-MEK5	MEKK2wt confirm	MEKK2mut confirm	MEKK3 confirm
CCCCNC(=O)c1cn(CC(C)C)c(=O)c2c1c1ccccc1n2C	2	.	100	.	107	.	.	.
CCN(CC)c1ccc(O)c(C=Nc2ccc(C)c(C)c2)c1	-21	-11	86	3	64	.	.	.
Cc1cccc(NC(=O)C2CCN(C(=O)[C@@H]3Cc4ccccc4CN3)CC2)c1	0	.	96	.	104	.	.	.
CC(C)(C)c1ccc(C(=O)N/N=C2\C3CN4CCN(C3)CC2(c2ccccc2)C4)cc1	0	-7	132*	-8	106	100	-4	101
CCc1nnc(NC(=O)C2=CCN(S(=O)(=O)c3ccc(F)cc3)CC2)s1	3	20	97	.	99	.	.	.
O=C1NCCn2ccc(=O)cc21	-2	-10	102	.	98	.	.	.
